Test results taken from PubChem BioAssay AID720540 (National Center for Advancing Translational Sciences (NCATS), 2013).
Out of some 1,300 compounds screened, about 460 (35%) were called active. Inconclusive results (about 39%) are left out. The list shows a part of the results. Values without a mark were called inactive. Calls come from the whole dose curve; as a rule, active = well fitted inhibition curve with a large enough effect; inconclusive = small, poorly fitted or top-dose-only effect; inactive = flat fitted curve, though single readings scatter.

Target: Protein phosphatase EYA2 (Homo sapiens) (UniProt O00167)
Experiment: qHTS for Inhibitors of the Phosphatase Activity of Eya2: Confirmatory Assay for Cherry-picked Compounds; note: nearly all actives have a fitted effect of over 65% in size;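 for activity change, negative = inhibition: 0% = DMSO wells and -100% = EGTA control giving full inhibition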
Conditions: purified EYA2 phosphatase activity, qHTS confirmation; series mostly up to 46.1 µM; activity change, negative = inhibition: at the top concentration
Summary of the method: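 Eya2 (0.2 uM working solution) preincubated 10 min at room temperature with compound in pH 7.5 HEPES buffer with MgCl2, BSA, DTT. OMFP added (50 uM working solution), 10 min more; fluorescence 485/525 nm, normalized to EGTA and DMSO.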
Potency is the fitted concentration of half-maximal effect.

Sequence of Protein phosphatase EYA2 (Homo sapiens) (O00167 whole entry, looked up): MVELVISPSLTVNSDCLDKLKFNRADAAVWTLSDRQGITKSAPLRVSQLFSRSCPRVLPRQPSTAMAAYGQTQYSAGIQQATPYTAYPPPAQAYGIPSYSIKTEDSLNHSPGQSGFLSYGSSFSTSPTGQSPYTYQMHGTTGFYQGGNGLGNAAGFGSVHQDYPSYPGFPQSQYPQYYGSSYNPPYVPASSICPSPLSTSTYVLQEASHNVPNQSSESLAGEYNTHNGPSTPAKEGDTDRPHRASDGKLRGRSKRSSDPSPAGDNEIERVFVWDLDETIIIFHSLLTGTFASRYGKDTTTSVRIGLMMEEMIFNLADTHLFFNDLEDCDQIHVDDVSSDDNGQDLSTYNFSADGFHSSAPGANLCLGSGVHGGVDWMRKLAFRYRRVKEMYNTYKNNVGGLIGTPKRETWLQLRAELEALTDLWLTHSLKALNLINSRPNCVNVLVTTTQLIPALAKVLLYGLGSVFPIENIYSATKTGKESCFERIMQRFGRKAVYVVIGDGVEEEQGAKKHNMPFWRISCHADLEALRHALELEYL

SMILES	Potency	activity change, negative = inhibition [%]
CN(C)C(C)(C)C#CC(O)(c1ccccc1)c1ccccc1		-3.24
CC(C)N=c1cc2n(-c3ccc(Cl)cc3)c3ccccc3nc-2cc1Nc1ccc(Cl)cc1	1.9 µM (active)	
CC1(C)CC(=O)c2c(oc3ccc(NS(=O)(=O)c4cccc5cccnc45)cc23)C1		-15.7
Cc1cc(C)c2c(/C=C/c3ccc(N(C)C)cc3)ccnc2c1	9.53 µM (active)	
CCOc1ccc(C2C3=C(Nc4nc(N)[nH]c(=O)c42)c2ccccc2C3=O)cc1 (stereo unspecified)	2.69 µM (active)	
O=C1C(=O)C(c2ccc(O)cc2O)Oc2cc(O)cc(O)c21 (stereo unspecified)	8.49 µM (active)	
Cc1cccc(C)c1OCc1cc(C(=O)N2CCN(c3ccccc3)CC2C)no1 (stereo unspecified)		-11.7
O=C(CCCl)Nc1cccc2cccnc12	15.1 µM (active)	
CC1=CC(C)(C)Nc2ccc(OC(=O)CN3C(=O)c4ccccc4C3=O)cc21		-11.5
COC(=O)c1ccccc1NC(=S)NC(=O)c1ccc(C)cc1	13.5 µM (active)	
Cc1ccc(CNC(=O)C2CCN(S(=O)(=O)c3ccc4nc5c(c(C(=O)O)c4c3)CC(C)CC5)CC2)cc1 (stereo unspecified)	8.49 µM (active)	
Cn1c(N)c(C(=O)CSc2nnc(NC3CCCCC3)s2)c(=O)n(C)c1=O		-28.7
O=C1/C(=C/C=C/c2ccco2)SC(=S)N1NS(=O)(=O)c1ccccc1	7.57 µM (active)	
CCOc1ccc(Nc2nc(N)nc(CN(C)C3CCCCC3)n2)cc1		-11.1
CCOc1ccc(NC(=O)c2sccc2-n2cccc2)cc1		-22.2
COc1ccc(-c2ccc(SCc3cccnc3)nn2)cc1OC	16.9 µM (active)	
Cc1ccc(Nc2nc(-c3cccnc3)nc3ccccc23)cc1		-29.8
CC(C)c1ccc2oc(-c3ccc(NC(=O)c4ncn[nH]4)cc3)nc2c1	16.9 µM (active)	
COc1ccc(Nc2cc3n(c(=O)n2)CCc2cc(OC)c(OC)cc2-3)c(C)c1	15.1 µM (active)	
CC(C(=O)O)N1C(=O)/C(=C/C=C/c2ccco2)SC1=S (stereo unspecified)	3.79 µM (active)	
Cc1nnc2sc(SCC(=O)Nc3ccc(Br)cc3)nn2c1=O	4.78 µM (active)	
Cc1c(CC(=O)NCC(=O)O)c(=O)oc2cc3occ(-c4ccccc4)c3cc12	16.9 µM (active)	
Cc1ccc(C(=O)Oc2cc(C)n(C)c(=O)c2)cc1	1.51 µM (active)	
COCc1nnc(NC(=O)c2ccc(S(=O)(=O)N3CCOCC3)cc2)o1		-28.2

SMILES	Potency	activity change, negative = inhibition [%]
N=C1/C(=C/c2ccc(-c3cccc(C(=O)O)c3)o2)C(=O)N=C2SC=C(c3ccccc3)N12		-20.3
CCOC(=O)/C(C#N)=C/c1ccc(OC(=O)c2ccccn2)cc1	8.49 µM (active)	
Cc1c(NC(=O)/C(C#N)=C/c2ccc(-c3cc(Cl)ccc3Cl)o2)c(=O)n(-c2ccccc2)n1C	7.57 µM (active)	
O=C(CN1C(=O)/C(=C/c2ccco2)SC1=S)Nc1ccc(C(=O)O)c(O)c1	16.9 µM (active)	
Fc1ccc(-c2ccc(CNCc3ccccn3)o2)cc1	19 µM (active)	
COc1ccc(N(CC(=O)Nc2nc3ccc(C)cc3s2)S(=O)(=O)c2c(C)nn(C)c2C)cc1		-25.2
CCc1ccc(NC(=O)COC(=O)c2ccccc2OCC(=O)N(C)C)cc1		-4.47
CCOc1cc(/C=C2/NC(=O)NC2=O)cc(Br)c1OCc1ccc(C(=O)O)cc1	21.3 µM (active)	
COC(=O)c1ccc(NC(=O)c2ccc3c(c2)C(=O)N(Cc2cccnc2)C3=O)cc1		-19.5
CCOc1cc(C(=O)NC(C)CCc2ccccc2)cc(OCC)c1OCC (stereo unspecified)		13.9
O=S(=O)(Nc1cccc(-c2cn3cccnc3n2)c1)c1ccccc1	4.78 µM (active)	
Cc1ccc(NC(=O)c2ccc3c(c2)OCO3)cc1S(=O)(=O)N1CCOCC1	9.53 µM (active)	
COC(=O)c1c(C)[nH]c(C(=O)C(C)OC(=O)C2CC(=O)N(c3ccc(C)cc3)C2)c1C (stereo unspecified)		-26
COc1cc2c(cc1OC)-c1cc(Nc3ccc(C)cc3)nc(=O)n1CC2	5.36 µM (active)	
CCCc1ccc(C#N)c(SC2CC(=O)N(c3ccc(OC)cc3)C2=O)n1 (stereo unspecified)		-24.4
Cc1cc(NS(=O)(=O)c2ccc(NC(=O)c3cc4c(=O)n5ccccc5nc4s3)cc2)nc(C)n1	8.49 µM (active)	
O=C(O)/C=C/C(=O)Nc1ccc2c(c1)C(=O)c1ccccc1C2=O	16.9 µM (active)	
COc1cccc(N2CCN(c3ccc4nnc(CCC(=O)Nc5cccc(C(C)=O)c5)n4n3)CC2)c1		-6.09
CS(=O)(=O)c1ccc2nc(NC(=O)c3ccccc3Cl)sc2c1		-4.83
Cc1nc2ncccn2c1-c1csc(Nc2ccccc2)n1	3.38 µM (active)	
CNc1ccc(C=C2c3ccccc3-c3ccccc32)cc1	12 µM (active)	
CN(C)CCNc1ccc2nnn3c4ccc(O)cc4c(=O)c1c23	1.69 µM (active)	
COc1ccc([C@H]2CC(=O)C=C(c3ccnc4ccc(Cl)cc34)C2)cc1		-22.9
COc1ccccc1/C=C/C(=O)Oc1cccc2cccnc12	9.53 µM (active)	

SMILES	Potency	activity change, negative = inhibition [%]
O=C(O)c1cccc2cccc(-c3c4ccc(=O)c(O)c-4oc4c(O)c(O)ccc34)c12	3.79 µM (active)	
CC1CCCN(c2ccc3nc4ccccc4c(=O)n3n2)C1 (stereo unspecified)	13.5 µM (active)	
CC(C)OCCCNC(=O)c1ccccc1NC(=O)C1=CSCCO1		-8.43
O=C(CSc1ccc(-c2ccccn2)nn1)N1CCCC1	12 µM (active)	
CCN(CC)S(=O)(=O)c1cc(OC)ccc1N=Nc1ccc(O)c2ncccc12	1.35 µM (active)	
C1=Cc2ccccc2/C1=C\c1cc2c3c(c1)CCCN3CCC2	7.57 µM (active)	
CCCCn1nc(C(=O)Nc2ccc3c(c2)OCO3)c2ccccc2c1=O	12 µM (active)	
CC1=NN(c2ccccc2)C(=O)/C1=C\C=C1/N(C)c2ccccc2C1(C)C	7.57 µM (active)	
CCCCC(Sc1ccc2nnc(-c3ccccn3)n2n1)C(=O)O (stereo unspecified)	16.9 µM (active)	
COc1cc(/C=C2\SC(=S)N(CCC(=O)Nc3cccc(O)c3)C2=O)cc(OC)c1OC		-18.9
O=C(CSc1ccc(-c2ccccn2)nn1)N1CCCCC1	7.57 µM (active)	
COc1ccc(C(=O)C2CCCN(C(=O)c3cccc(N(C)C)c3)C2)cc1OC (stereo unspecified)		-24.1
C[n+]1ccc(/C=C/c2cc[n+](C)c3ccccc23)c2ccccc21	9.53 µM (active)	
CC1C(c2ccccc2)=Nn2c(=O)n(-c3ccccc3)c(=O)n21 (stereo unspecified)		-2.7
Cn1c(=O)cc2c3c(c(N4CCCCC4)ccc31)C(=O)c1ccccc1-2	3.38 µM (active)	
O=c1[nH]c(/C=C\c2ccc(O)cc2)nc(O)c1[N+](=O)[O-]		-17
CCC(=O)NC(c1ccc(OC)c(OC)c1)c1cc(Cl)c2cccnc2c1O (stereo unspecified)	1.69 µM (active)	
O=C(Nc1ccc(S(=O)(=O)Nc2cnc3ccccc3n2)cc1)c1ccc(Cl)c([N+](=O)[O-])c1	16.9 µM (active)	
Clc1cccc(-c2ccc(CNCc3ccccn3)o2)c1	19 µM (active)	
COc1ccccc1NC(=O)C1=C(C)NC2=C(C(=O)CC(c3ccc(OC)c(OC)c3)C2)C1c1coc2ccccc2c1=O (stereo unspecified)	21.3 µM (active)	
CCC(C)Nc1nc(-c2ccccn2)nc2ccccc12 (stereo unspecified)	8.49 µM (active)	
CC1Cc2ccccc2N1NC(=O)c1ccc(Cl)c(S(N)(=O)=O)c1 (stereo unspecified)		-5.79
O=C(CSc1nc2ccccc2n1CCc1ccccc1)c1ccc(O)c(O)c1	13.5 µM (active)	
O=c1cc(CSc2ccc(Cl)cc2)nc(-c2ccccn2)[nH]1	2.13 µM (active)	

SMILES	Potency	activity change, negative = inhibition [%]
O=C(Oc1ccc2c(c1)OCC2=O)c1ccc(Cl)cc1	2.39 µM (active)	
CN(C)S(=O)(=O)n1cnc2ccccc21		-1.26
CCC(=O)NC(c1cccs1)c1cc(Cl)c2cccnc2c1O (stereo unspecified)	1.51 µM (active)	
CN(C)c1ccc2c(c1)C(=NO)c1ccccc1-2	9.53 µM (active)	
CSc1nc(NCCOCCO)c2sc3nc(-c4ccco4)c4c(c3c2n1)CCC4	7.57 µM (active)	
CCOC(=O)N1CCC(NC(=O)c2cc3c(-c4ccccc4F)nn(C)c3s2)CC1		-14.8
O=C(CSc1nnc2c(n1)[nH]c1ccccc12)Nc1ccc(S(=O)(=O)Nc2ncccn2)cc1	5.36 µM (active)	
COc1ccc(N2CCN(C(c3cccs3)C(C)NC(=O)c3ccc4c(c3)OCO4)CC2)cc1 (stereo unspecified)		1.89
O=C(CCN1C(=O)/C(=C\C=C\c2ccccc2)SC1=S)Nc1ccc(C(=O)O)cc1		-25.3
COc1ccc(N(CC(=O)Nc2cccc(C(C)=O)c2)S(=O)(=O)c2ccc(NC(C)=O)cc2)cc1		-23.4
CCOc1ccc(Br)cc1S(=O)(=O)NC1CC(C)(C)NC(C)(C)C1		-5.16
CCC(=O)Nc1ccc(-c2nnc(SCc3ccccc3)n2C)cc1		-7.17
O=C(O)c1ccc2c(c1)C(=O)N(c1cccc(-c3nc4ccccc4s3)c1)C2=O		-13.9
O=C(NC1CCCC1)c1cc(=O)[nH]c2ccccc12		3.18
CCOC(=O)Cc1nnc(NC(=O)CSc2nnc3c4ccccc4n(C)c3n2)s1	16.9 µM (active)	
COc1ccccc1NC(=O)CCCCCN1C(=O)c2cccc3cccc(c23)C1=O		-15.8
Cc1ccccc1NC(=O)CSc1ccc(-c2ccccn2)nn1	4.26 µM (active)	
CCCC(=O)NC(=S)Nc1sc2c(c1C(N)=O)CCC2		0.48
Brc1ccc(CSc2ccc3nnc(-c4ccccn4)n3n2)cc1	19 µM (active)	
COC(=O)c1ccccc1NC1=C/C(=N\S(=O)(=O)c2cccs2)c2ccccc2C1=O	1.69 µM (active)	
Cc1[nH]n(-c2cccc3ccccc23)c(=O)c1C=Nc1ccc2[nH]c(=O)[nH]c2c1	7.57 µM (active)	
O=C(CSc1ccc2nnc(-c3ccccn3)n2n1)Nc1ccccc1F	12 µM (active)	
Cc1cc(Br)c(NC(=O)c2ccccc2[N+](=O)[O-])cc1C		-9.39
CSc1cccc(NC(=O)CCCOc2cc(=O)n(C)c3ccccc23)c1		-27.4
